Measurements from the supplement of paper PMC10849652.
The full data set covers some 7,900 targets. This sample favours those with a hit. About 0.6% of all pairs of compound and target were hits. Unmarked numbers belong to inactive results.

What was measured:
Assay in all cases: log2 fold change, soluble protein after heating vs DMSO (PISA); higher = thermal stabilisation; K562 cells, 10 uM, 30 min; active = over 0.2 and 3.5 SD of the protein, either way, in both replicates (recomputed)
[1] = compound: COC1=CC=C(C=C1)CN2C=CC3=C2C=C(C=C3)C(=O)NO
How it was run: (§1)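 Soluble protein was defined as the supernatant after 21,000xg for 90 min. It came from K562 cells at 2×10^6 cells/mL given 10 μM compound for 30 min, heated in aliquots for 3 min across 48°C-58°C, pooled, and extracted in PBS with 0.5% NP-40 at 4°C, and was quantified by TMTpro 16plex LC-MS/MS with equalised channel sums. Thermal stability against control samples, from duplicates, is reported as log2 fold change.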

filanesib = compound: CON(C)C(=O)N1N=C(c2cc(F)ccc2F)S[C@@]1(CCCN)c1ccccc1 [filanesib]
How it was run: as §1

zotarolimus = compound: CO[C@H]1C[C@@H]2CC[C@@H](C)[C@@](O)(O2)C(=O)C(=O)N2CCCC[C@H]2C(=O)O[C@H]([C@H](C)C[C@@H]2CC[C@H](n3cnnn3)[C@H](OC)C2)CC(=O)[C@H](C)/C=C(\C)[C@@H](O)[C@@H](OC)C(=O)[C@H](C)C[C@H](C)/C=C/C=C/C=C/1C [zotarolimus]
How it was run: as §1

idasanutlin = compound: COc1cc(C(=O)O)ccc1NC(=O)[C@@H]1N[C@@H](CC(C)(C)C)[C@](C#N)(c2ccc(Cl)cc2F)[C@H]1c1cccc(Cl)c1F [idasanutlin]
How it was run: as §1

alisertib = compound: COc1cc(Nc2ncc3c(n2)-c2ccc(Cl)cc2C(c2c(F)cccc2OC)=NC3)ccc1C(=O)O [alisertib]
How it was run: as §1

[2] = compound: COc1cc2nc(-c3cc(F)ccc3O)nc(N[C@@H]3CNC[C@H]3C(C)(C)O)c2cc1OC
How it was run: as §1

gefitinib = compound: COc1cc2ncnc(Nc3ccc(F)c(Cl)c3)c2cc1OCCCN1CCOCC1 [gefitinib]
How it was run: as §1

[3] = compound: COc1cccc2cc(-c3nc([C@H]4CC[C@H](C(=O)O)CC4)n4ncnc(N)c34)[nH]c12
How it was run: as §1

lapatinib = compound: CS(=O)(=O)CCNCc1ccc(-c2ccc3ncnc(Nc4ccc(OCc5cccc(F)c5)c(Cl)c4)c3c2)o1 [lapatinib]
How it was run: as §1

pictilisib = compound: CS(=O)(=O)N1CCN(Cc2cc3nc(-c4cccc5[nH]ncc45)nc(N4CCOCC4)c3s2)CC1 [pictilisib]
How it was run: as §1

[4] = compound: CS(=O)(=O)c1ccc(-c2cnc(N)c(C(=O)Nc3ccccc3)n2)cc1
How it was run: as §1

crizotinib = compound: C[C@@H](Oc1cc(-c2cnn(C3CCNCC3)c2)cnc1N)c1c(Cl)ccc(F)c1Cl [crizotinib]
How it was run: as §1

[5] = compound: C[C@@H]1COCCN1C2=NC(=NC(=C2)C3(CC3)S(=O)(=O)C)C4=C5C=CNC5=CC=C4
How it was run: as §1

[6] = compound: C[C@H](C1=CC=C(C=C1)C(=O)NC2=C3C=CNC3=NC=C2)N
How it was run: as §1

duvelisib = compound: C[C@H](Nc1ncnc2nc[nH]c12)c1cc2cccc(Cl)c2c(=O)n1-c1ccccc1 [duvelisib]
How it was run: as §1

gandotinib = compound: Cc1cc(Nc2cc(CN3CCOCC3)c3nc(C)c(Cc4ccc(Cl)cc4F)n3n2)n[nH]1 [gandotinib]
How it was run: as §1

tozasertib = compound: Cc1cc(Nc2cc(N3CCN(C)CC3)nc(Sc3ccc(NC(=O)C4CC4)cc3)n2)n[nH]1 [tozasertib]
How it was run: as §1

[7] = compound: Cc1cc(SCc2sc(-c3ccc(C(F)(F)F)cc3)nc2C)ccc1OCC(=O)O
How it was run: as §1

doramapimod = compound: Cc1ccc(-n2nc(C(C)(C)C)cc2NC(=O)Nc2ccc(OCCN3CCOCC3)c3ccccc23)cc1 [doramapimod]
How it was run: as §1

ispinesib = compound: Cc1ccc(C(=O)N(CCCN)[C@@H](c2nc3cc(Cl)ccc3c(=O)n2Cc2ccccc2)C(C)C)cc1 [ispinesib]
How it was run: as §1

Chain of UniProt P35244 (P35244 whole entry, looked up): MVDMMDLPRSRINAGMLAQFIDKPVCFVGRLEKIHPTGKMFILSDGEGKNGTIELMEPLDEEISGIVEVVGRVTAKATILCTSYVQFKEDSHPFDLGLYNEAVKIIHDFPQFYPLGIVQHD
Chain of UniProt P11233 (P11233 whole entry, looked up): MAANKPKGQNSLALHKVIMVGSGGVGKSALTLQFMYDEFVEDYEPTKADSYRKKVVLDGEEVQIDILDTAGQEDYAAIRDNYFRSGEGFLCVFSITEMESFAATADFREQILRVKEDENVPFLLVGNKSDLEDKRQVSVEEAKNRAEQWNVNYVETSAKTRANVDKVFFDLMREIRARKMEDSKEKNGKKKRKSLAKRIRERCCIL
Chain of UniProt Q9BY42 (Q9BY42 whole entry, looked up): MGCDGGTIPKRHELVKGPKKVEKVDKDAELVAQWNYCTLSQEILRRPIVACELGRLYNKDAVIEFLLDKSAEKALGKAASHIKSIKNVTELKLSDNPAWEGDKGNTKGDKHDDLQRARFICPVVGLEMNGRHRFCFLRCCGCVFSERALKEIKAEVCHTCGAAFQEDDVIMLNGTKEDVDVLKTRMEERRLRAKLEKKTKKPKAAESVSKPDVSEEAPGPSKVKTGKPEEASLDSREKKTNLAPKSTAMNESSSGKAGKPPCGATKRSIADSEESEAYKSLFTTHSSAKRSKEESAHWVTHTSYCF
Chain of UniProt Q9P2N5 (Q9P2N5 whole entry, looked up): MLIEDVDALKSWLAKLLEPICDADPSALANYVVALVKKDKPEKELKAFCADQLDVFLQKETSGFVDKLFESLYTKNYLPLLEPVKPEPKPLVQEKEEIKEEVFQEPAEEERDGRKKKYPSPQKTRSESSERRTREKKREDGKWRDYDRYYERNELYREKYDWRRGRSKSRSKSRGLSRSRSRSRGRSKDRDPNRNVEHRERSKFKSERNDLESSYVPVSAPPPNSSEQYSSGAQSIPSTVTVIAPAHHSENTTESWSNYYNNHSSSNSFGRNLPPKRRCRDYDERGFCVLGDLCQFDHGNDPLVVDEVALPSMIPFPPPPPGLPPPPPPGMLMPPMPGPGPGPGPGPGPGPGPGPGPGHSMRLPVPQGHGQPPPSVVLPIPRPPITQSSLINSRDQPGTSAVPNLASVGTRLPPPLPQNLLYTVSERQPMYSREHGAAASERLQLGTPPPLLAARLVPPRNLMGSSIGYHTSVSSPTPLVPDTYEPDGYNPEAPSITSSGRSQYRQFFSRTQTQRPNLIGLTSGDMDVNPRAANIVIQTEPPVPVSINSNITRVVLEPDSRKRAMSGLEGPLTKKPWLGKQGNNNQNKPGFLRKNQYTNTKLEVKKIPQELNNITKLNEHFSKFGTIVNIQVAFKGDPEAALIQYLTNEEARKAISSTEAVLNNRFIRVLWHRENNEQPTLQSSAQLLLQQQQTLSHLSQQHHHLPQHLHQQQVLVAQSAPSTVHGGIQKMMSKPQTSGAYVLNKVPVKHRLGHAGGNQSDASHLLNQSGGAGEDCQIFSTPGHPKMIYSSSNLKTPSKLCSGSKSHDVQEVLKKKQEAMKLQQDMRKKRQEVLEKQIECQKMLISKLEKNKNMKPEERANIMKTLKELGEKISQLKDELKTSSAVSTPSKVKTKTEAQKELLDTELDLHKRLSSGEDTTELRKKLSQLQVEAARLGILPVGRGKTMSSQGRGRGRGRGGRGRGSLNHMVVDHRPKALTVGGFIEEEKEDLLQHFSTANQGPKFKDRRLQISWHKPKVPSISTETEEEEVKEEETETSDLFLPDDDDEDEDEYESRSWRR
Chain of UniProt Q9BXP2 (Q9BXP2 whole entry, looked up): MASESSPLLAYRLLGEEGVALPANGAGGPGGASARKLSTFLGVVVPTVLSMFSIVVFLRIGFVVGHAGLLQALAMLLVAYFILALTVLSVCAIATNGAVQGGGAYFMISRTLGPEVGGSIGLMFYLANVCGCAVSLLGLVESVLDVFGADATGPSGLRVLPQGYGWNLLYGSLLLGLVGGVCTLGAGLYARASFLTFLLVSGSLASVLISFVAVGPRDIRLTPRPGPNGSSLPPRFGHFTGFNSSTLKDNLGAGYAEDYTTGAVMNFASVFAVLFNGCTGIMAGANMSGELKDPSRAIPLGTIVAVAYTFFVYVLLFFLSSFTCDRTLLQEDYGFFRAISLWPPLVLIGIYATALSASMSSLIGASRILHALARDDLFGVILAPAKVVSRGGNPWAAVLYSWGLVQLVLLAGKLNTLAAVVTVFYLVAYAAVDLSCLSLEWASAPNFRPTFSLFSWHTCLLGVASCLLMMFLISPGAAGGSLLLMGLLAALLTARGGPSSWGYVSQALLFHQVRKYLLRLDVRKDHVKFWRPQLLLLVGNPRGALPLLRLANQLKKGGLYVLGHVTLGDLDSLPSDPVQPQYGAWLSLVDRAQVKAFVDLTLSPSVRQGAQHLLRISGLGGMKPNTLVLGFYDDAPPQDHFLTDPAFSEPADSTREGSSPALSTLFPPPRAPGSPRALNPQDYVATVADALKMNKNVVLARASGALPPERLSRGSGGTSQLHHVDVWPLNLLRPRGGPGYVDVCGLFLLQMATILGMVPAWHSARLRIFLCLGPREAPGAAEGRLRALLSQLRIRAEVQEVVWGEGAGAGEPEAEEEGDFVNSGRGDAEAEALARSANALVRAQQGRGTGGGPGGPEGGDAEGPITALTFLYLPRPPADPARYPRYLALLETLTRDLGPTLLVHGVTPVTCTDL
Chain of UniProt Q13796 (Q13796 whole entry, looked up): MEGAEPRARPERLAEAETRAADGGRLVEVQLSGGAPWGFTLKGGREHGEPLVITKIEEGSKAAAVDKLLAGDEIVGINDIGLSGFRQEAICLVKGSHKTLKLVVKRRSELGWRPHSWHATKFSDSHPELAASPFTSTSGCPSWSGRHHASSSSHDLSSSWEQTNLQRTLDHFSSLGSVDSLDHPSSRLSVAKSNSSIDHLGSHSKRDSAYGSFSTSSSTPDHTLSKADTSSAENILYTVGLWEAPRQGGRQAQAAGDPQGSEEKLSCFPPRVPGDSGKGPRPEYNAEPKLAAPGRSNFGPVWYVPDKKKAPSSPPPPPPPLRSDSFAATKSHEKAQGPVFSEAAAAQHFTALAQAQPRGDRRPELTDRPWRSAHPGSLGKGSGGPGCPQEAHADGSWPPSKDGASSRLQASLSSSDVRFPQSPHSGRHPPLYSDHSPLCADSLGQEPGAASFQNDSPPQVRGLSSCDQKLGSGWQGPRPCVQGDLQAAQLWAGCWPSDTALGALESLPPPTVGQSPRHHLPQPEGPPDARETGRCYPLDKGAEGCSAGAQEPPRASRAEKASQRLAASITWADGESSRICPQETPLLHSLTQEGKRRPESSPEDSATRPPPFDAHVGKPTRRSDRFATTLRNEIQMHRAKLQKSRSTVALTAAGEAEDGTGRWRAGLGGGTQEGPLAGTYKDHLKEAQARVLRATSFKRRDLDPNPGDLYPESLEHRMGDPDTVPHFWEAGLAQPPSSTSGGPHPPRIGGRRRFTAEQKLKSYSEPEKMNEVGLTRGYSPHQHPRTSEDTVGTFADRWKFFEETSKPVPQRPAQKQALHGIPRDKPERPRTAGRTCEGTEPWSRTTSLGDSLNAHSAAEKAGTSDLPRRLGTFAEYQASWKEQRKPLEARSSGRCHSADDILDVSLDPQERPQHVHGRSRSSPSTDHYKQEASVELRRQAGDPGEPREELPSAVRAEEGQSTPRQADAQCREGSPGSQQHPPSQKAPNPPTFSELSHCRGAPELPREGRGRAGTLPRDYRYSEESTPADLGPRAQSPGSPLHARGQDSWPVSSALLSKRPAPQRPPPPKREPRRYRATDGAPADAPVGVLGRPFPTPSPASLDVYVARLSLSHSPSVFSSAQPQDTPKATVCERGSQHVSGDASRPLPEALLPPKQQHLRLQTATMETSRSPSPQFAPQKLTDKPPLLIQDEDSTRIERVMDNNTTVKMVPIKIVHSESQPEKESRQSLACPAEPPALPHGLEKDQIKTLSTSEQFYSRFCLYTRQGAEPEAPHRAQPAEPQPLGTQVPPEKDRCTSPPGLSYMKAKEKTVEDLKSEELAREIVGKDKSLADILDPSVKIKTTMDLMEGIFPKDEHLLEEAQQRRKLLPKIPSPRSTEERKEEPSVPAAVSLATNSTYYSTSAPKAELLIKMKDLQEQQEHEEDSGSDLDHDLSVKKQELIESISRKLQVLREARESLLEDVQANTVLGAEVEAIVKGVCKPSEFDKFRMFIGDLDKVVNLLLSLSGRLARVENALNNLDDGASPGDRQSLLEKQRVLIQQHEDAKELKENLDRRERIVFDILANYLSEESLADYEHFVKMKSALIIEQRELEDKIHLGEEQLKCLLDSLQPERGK
Chain of UniProt Q8NBJ9 (Q8NBJ9 whole entry, looked up): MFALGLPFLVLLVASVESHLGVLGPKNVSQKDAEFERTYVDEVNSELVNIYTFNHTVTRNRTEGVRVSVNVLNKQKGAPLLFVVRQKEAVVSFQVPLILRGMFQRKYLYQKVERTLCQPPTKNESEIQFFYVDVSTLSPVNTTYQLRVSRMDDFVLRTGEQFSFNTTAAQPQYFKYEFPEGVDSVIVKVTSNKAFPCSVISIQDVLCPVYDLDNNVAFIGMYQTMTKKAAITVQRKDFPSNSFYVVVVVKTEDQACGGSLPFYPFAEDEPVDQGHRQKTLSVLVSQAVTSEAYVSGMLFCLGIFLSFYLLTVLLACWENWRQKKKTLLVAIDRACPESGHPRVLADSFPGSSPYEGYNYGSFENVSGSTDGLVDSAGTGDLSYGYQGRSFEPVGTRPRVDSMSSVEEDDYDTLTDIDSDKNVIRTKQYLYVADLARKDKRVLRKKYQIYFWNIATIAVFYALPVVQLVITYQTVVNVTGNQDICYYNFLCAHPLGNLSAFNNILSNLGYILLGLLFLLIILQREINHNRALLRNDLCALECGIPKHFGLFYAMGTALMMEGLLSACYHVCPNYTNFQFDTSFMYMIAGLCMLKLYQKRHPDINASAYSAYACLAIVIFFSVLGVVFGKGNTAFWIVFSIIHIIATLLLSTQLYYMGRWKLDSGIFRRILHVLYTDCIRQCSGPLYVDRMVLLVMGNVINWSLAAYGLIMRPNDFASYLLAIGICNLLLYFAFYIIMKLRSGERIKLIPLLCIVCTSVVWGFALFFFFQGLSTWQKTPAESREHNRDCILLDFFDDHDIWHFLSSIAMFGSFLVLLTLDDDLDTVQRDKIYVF

Target | log2 fold change [1] | log2 fold change (filanesib) | log2 fold change (zotarolimus) | log2 fold change (idasanutlin) | log2 fold change (alisertib) | log2 fold change [2] | log2 fold change (gefitinib) | log2 fold change [3] | log2 fold change (lapatinib) | log2 fold change (pictilisib) | log2 fold change [4] | log2 fold change (crizotinib) | log2 fold change [5] | log2 fold change [6] | log2 fold change (duvelisib) | log2 fold change (gandotinib) | log2 fold change (tozasertib) | log2 fold change [7] | log2 fold change (doramapimod) | log2 fold change (ispinesib)
RBM27 (UniProt Q9P2N5) | -0.025 | 0.094 | 0.027 | 0.075 | 0.02 | -0.058 | 0.057 | 0.018 | 0.051 | -0.08 | 0.006 | 0.021 | 0.026 | -0.174 | 0.001 | -0.019 | 0.027 | 0.09 | -0.035 | -0.122
RPA3 (UniProt P35244) | 0.054 | -0.038 | 0.056 | -0.064 | 0.073 | -0.05 | -0.01 | -0.048 | 0.04 | 0.046 | -0.044 | 0.042 | -0.162 | -0.098 | 0.043 | 0.11 | 0.053 | 0.003 | -0.054 | 0.109
RIPK1 (UniProt Q13546) | 0 | 0.049 | 0.098 | 0.022 | -0.052 | 0.032 | 0.043 | -0.214 | 0.055 | 0.027 | 0.058 | 0.274 | -0.01 | 0.09 | -0.1 | 0.301 | 1.05 (active) | 0.118 | 0.031 | -0.155
SEPTIN5 (UniProt Q99719) | 0.034 | -0.003 | 0.013 | -0.067 | -0.044 | 0 | 0.006 | 0.02 | -0.035 | 0.08 | 0.004 | 0.017 | 0.036 | -0.036 | 0.002 | -0.023 | -0.008 | -0.017 | -0.017 | 0.027
RRP9 (UniProt O43818) | -0.011 | 0.143 | -0.059 | 0.171 | -0.14 | -0.061 | 0.027 | 0.047 | 0.037 | -0.04 | -0.05 | 0.084 | -0.2 | 0.031 | -0.029 | 0.056 | 0.121 | -0.054 | 0.063 | 0.12
RRP12 (UniProt Q5JTH9) | -0.03 | 0.288 | -0.046 | 0.032 | 0.204 | 0.222 | -0.104 | -0.222 | -0.128 | 0.032 | -0.056 | -0.074 | -0.242 | 0.811 (active) | -0.014 | 0.074 | -0.092 | 0.053 | 0.203 | -0.172
SLC12A9 (UniProt Q9BXP2) | -0.022 | -0.093 | 0.091 | 0.044 | -0.106 | 0.049 | -0.151 | 0.023 | 0.075 | -0.121 | -0.071 | -0.315 (active) | -0.022 | 0.016 | -0.038 | -0.16 | 0.001 | -0.074 | -0.012 | -0.713 (active)
RAB3IL1 (UniProt Q8TBN0) | -0.006 | -0.003 | -0.023 | 0 | -0.115 | 0.07 | 0.033 | 0.038 | 0.001 | -0.019 | 0.009 | 0.086 | 0.071 | 0.031 | 0.026 | 0.012 | 0 | -0.009 | -0.021 | 0.04
RBM25 (UniProt P49756) | 0.285 (active) | 0.112 | 0.022 | 0.022 | -0.044 | -0.035 | 0.001 | 0.043 | -0.024 | 0.052 | -0.071 | -0.052 | 0.09 | -0.01 | 0.037 | -0.166 | -0.012 | -0.074 | 0.057 | -0.049
SCPEP1 (UniProt Q9HB40) | 0.078 | -0.082 | 0.009 | 0.002 | 0.007 | -0.058 | -0.014 | 0.057 | -0.021 | 0.096 | -0.03 | -0.254 (active) | -0.041 | -0.028 | 0.083 | 0.127 | -0.03 | 0.032 | -0.032 | -0.163
SIDT2 isoform 2 (UniProt Q8NBJ9) | -0.062 | -0.08 | 0.127 | 0.01 | 0.082 | -0.065 | -0.207 | 0.009 | 0.004 | 0.044 | 0.132 | -0.026 | -0.017 | -0.004 | 0.059 | 0.006 | 0.004 | -0.186 | 0.254 | -0.143
RTF2 (UniProt Q9BY42) | -0.021 | 0.09 | 0.03 | 0.066 | 0.024 | 0.036 | 0.049 | 0 | 0.026 | -0.027 | -0.005 | 0.234 | -0.061 | -0.089 | 0.116 | 0.104 | 0.166 | -0.003 | -0.083 | 0.151
RSPRY1 (UniProt Q96DX4) | -0.065 | 0.01 | -0.01 | -0.061 | -0.051 | -0.006 | 0.048 | 0.031 | 0.046 | 0.054 | -0.037 | 0.11 | 0.02 | -0.006 | 0.142 | 0.067 | -0.053 | 0.012 | 0.083 | 0.033
RHOXF2 (UniProt Q9BQY4) | 0.017 | 0.013 | -0.039 | 0.02 | -0.068 | -0.001 | -0.021 | 0.056 | -0.028 | 0.088 | 0.027 | 0.001 | 0.073 | 0.018 | 0.04 | -0.045 | -0.029 | -0.092 | 0.008 | 0.009
RALA (UniProt P11233) | 0.348 (active) | -0.025 | 0.035 | -0.019 | -0.066 | -0.066 | 0.004 | 0.053 | 0.025 | -0.099 | 0.026 | 0.112 | 0.088 | -0.097 | -0.046 | -0.001 | 0.016 | -0.009 | -0.009 | 0.03
SHROOM2 (UniProt Q13796) | 0.417 | 0.066 | 0.02 | -0.045 | -0.027 | 0.237 | 0.056 | 0.009 | -0.188 | 0.226 | 0.093 | 0.005 | 0.013 | -0.099 | 0.059 | 0.397 | -0.195 | -0.233 | 0.008 | 
